These results are taken from PubChem BioAssay.

Active and inactive are the calls of the source.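 How the source made its calls, unless noted: active means compounds that lower viability of the colon cancer cells in the luminescence readout, with no numeric limit stated; inactive means the rest.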

A short description of assay [1]: Wnt pathway potentiators raising nuclear beta-catenin – imaging, WNT3A-conditioned medium, mouse C2C12, NPC library, primary screen (AID 1117326; in the data active means nuclear beta-catenin stimulation mostly above about 4.2%, no sharp cut-off; inactive means mostly below about 10%; further: reference of the scale not given here). The following applies: stronger effect = higher value.
The nature of assay [2]: stimulators of insulin release from INS-1E, primary screen, cell-based, 5 mM glucose, NPC library (AID 1117329;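 active means compound raises insulin release from rat beta cells at 5 mM glucose, no numeric limit stated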; further: reference of the scale not given here). Conditions: rat INS-1E insulin secretion, at 10 µM, stronger effect = higher value.
Assay [3] can be described thus: growth inhibition of GSK3B-pretreated HCT116 cells – cell-based, CellTiter-Glo, 0.2 to 20 µM (AID 1117336;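 active means compounds lowering colon cancer cell viability after pretreatment blocking the GSK3B kinase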). The following applies: HCT116 viability after GSK3B inhibitor, at 20 µM, stronger effect = higher value.
Assay [4] can be described thus: inhibition of endothelial tube formation, primary screen, imaging, VEGF stimulated, CD31 staining, tube area, NPC library (AID 1117340;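 active means compound that reduces growth-factor-driven endothelial tube area in a mixed cell culture, no cutoff stated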). Conditions: VEGF-stimulated ADSC/ECFC co-culture, at 10 µM, stronger effect = higher value.
Assay [5] can be described thus: GLP1 release stimulators, primary, NCI-H716, NPC library (AID 1117341;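 active means compound raises GLP1 secretion from the human gut endocrine cells, with no numeric limit stated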; further: reference of the scale not given here). The following applies: NCI-H716 cells, at 10 µM, stronger effect = higher value.
Assay [6] can be described thus: HCT116 colon cancer cell growth inhibition, primary screen, CellTiter-Glo luminescence, NPC library (AID 1117342;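 active means compounds that lower survival of HCT116 colon cancer cells in the luminescence readout, no numeric limit stated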). The following applies: at 20 µM (top of the series).
A short description of assay [7]: reduced SW480 viability measured with CellTiter-Glo, NPC library, primary (AID 1117343). The following applies: CellTiter-Glo luminescence; at 20 µM (top of the series).
Assay [8] is described as follows: NPC library primary testing for decreased DLD-1 cell viability via CellTiter-Glo (AID 1117346;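 active means compounds that lower survival of DLD-1 colon cancer cells in the luminescence readout, no cutoff given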). Conditions: DLD-1 viability, CellTiter-Glo luminescence; at 20 µM (top of the series).

For `COc1ccc(C(=O)N2CCN(CC(=O)N3CCOCC3)CC2)cc1`, the nuclear beta-catenin stimulation is 0.8% (inactive) in assay [1] (at 10 µM) and 5.2% in assay [1] (stimulation, at 2 µM). Also, in assay [2], the insulin secretion stimulation was 3.1% (inactive). Moreover, the viability decrease in assay [3] was 6.4% (inactive). In addition, the tube area decrease in assay [4] was 2.1% (inactive). The GLP1 secretion stimulation in assay [5] is 0.6% (inactive). Moreover, the inhibition of viability in assay [6] was 4.3% (inactive). Also, the viability decrease (inhibition) in assay [7] was -11.3% (inactive); in assay [8], 3.3% (inactive).
As for `CC(=O)c1ccc(O)c(C(N)=O)c1`, the nuclear beta-catenin stimulation in assay [1] (at 10 µM) was 0.2% (inactive); in assay [1] (stimulation, at 2 µM), -1.6%. Besides, the insulin secretion stimulation in assay [2] is 0.6% (inactive). Besides, in assay [3], the viability decrease was 20.8% (inactive). Besides, the tube area decrease in assay [4] was -0.3% (inactive). In addition, the GLP1 secretion stimulation in assay [5] is 1.6% (inactive). The inhibition of viability in assay [6] was 0.1% (inactive). For the same compound, the viability decrease (inhibition) in assay [7] was -10.5% (inactive); in assay [8], 6.9% (inactive).
For the compound `O=C(O)CNC(=O)c1ccccc1`, the nuclear beta-catenin stimulation in assay [1] (at 10 µM) was 1.3% (inactive); in assay [1] (stimulation, at 2 µM), 1.4%. In assay [2], the insulin secretion stimulation was -1.9% (inactive). For the same compound, in assay [3], the viability decrease is -9.35% (inactive). Further, in assay [4], the tube area decrease was -7.6% (inactive). Besides, the GLP1 secretion stimulation in assay [5] was 4% (inactive). The inhibition of viability in assay [6] was -1.6% (inactive). The viability decrease (inhibition) in assay [7] is 24.7% (inactive); in assay [8], 2.1% (inactive).
As for `Cc1nc([N+](=O)[O-])cn1-c1ccc([N+](=O)[O-])cc1`, the nuclear beta-catenin stimulation in assay [1] (at 10 µM) was -0.1% (inactive); in assay [1] (stimulation, at 2 µM), -2.2%. The insulin secretion stimulation in assay [2] is 2% (inactive). In addition, the viability decrease in assay [3] was -6.7% (inactive). Further, in assay [4], the tube area decrease is 3.8% (inactive). Further, the GLP1 secretion stimulation in assay [5] was 3.6% (inactive). Further, the inhibition of viability in assay [6] was 18.2% (inactive). For the same compound, the viability decrease (inhibition) in assay [7] is 10.4% (inactive); in assay [8], -13.5% (inactive).
On to `CCCCOC(=O)CCCCCCCCC(=O)OCCCC`, for which the nuclear beta-catenin stimulation in assay [1] (at 10 µM) was 1.4% (inactive); in assay [1] (stimulation, at 2 µM), 1%. In addition, in assay [2], the insulin secretion stimulation is 2.4% (inactive). Further, the viability decrease in assay [3] was 10.4% (inactive). For the same compound, the tube area decrease in assay [4] is 3.7% (inactive). In addition, the GLP1 secretion stimulation in assay [5] is 1.9% (inactive). Further, in assay [6], the inhibition of viability was 13.3% (inactive). Moreover, the figures for the viability decrease (inhibition) in assay [7] and in assay [8] were -9.1% (inactive) and 7.6% (inactive), respectively.
For `CCCC(=O)O[C@]1(C(=O)COC(=O)CC)CC[C@H]2[C@@H]3CCC4=CC(=O)CC[C@]4(C)[C@H]3[C@@H](O)C[C@@]21C`, the nuclear beta-catenin stimulation in assay [1] (at 10 µM) was -0.4% (inactive); in assay [1] (stimulation, at 2 µM), -2.3%. Besides, the insulin secretion stimulation in assay [2] was 0.8% (inactive). Further, the viability decrease in assay [3] is -8.8% (inactive). In addition, the tube area decrease in assay [4] was -9% (inactive). In addition, the GLP1 secretion stimulation in assay [5] was 1.9% (inactive). For the same compound, the inhibition of viability in assay [6] is 6.6% (inactive). In addition, the results for the viability decrease (inhibition) in assay [7] and in assay [8] were -5.5% (inactive) and -2% (inactive), respectively.
On to `Cc1oc(=O)oc1COC(=O)[C@@H]1N2C(=O)[C@@H](NC(=O)[C@H](N)c3ccccc3)[C@H]2SC1(C)C`, for which the nuclear beta-catenin stimulation was 0.5% (inactive) in assay [1] (at 10 µM) and 1.3% in assay [1] (stimulation, at 2 µM). Besides, the insulin secretion stimulation in assay [2] was -1% (inactive). Also, the viability decrease in assay [3] is -11.1% (inactive). For the same compound, in assay [4], the tube area decrease is -10.3% (inactive). For the same compound, in assay [5], the GLP1 secretion stimulation was -1.9% (inactive). Besides, the inhibition of viability in assay [6] is -15.2% (inactive). Moreover, the viability decrease (inhibition) in assay [7] is 25.1% (inactive); in assay [8] it was -14.8% (inactive).
`CCCCCCn1c(=O)c2c(ncn2C)n(C)c1=O`: the nuclear beta-catenin stimulation in assay [1] (at 10 µM) is -0.5% (inactive); in assay [1] (stimulation, at 2 µM), -2%. Besides, the insulin secretion stimulation in assay [2] is 1.5% (inactive). Further, the viability decrease in assay [3] is 1.6% (inactive). Moreover, the tube area decrease in assay [4] is 10.5% (inactive). Further, the GLP1 secretion stimulation in assay [5] is 1.6% (inactive). Besides, the inhibition of viability in assay [6] was 6.2% (inactive). Further, the viability decrease (inhibition) is 15% (inactive) in assay [7] and -3.4% (inactive) in assay [8].
On to `Nc1ccc(C(=O)Nc2ccccc2N)cc1`, for which the nuclear beta-catenin stimulation in assay [1] (at 10 µM) was 10.2% (inactive); in assay [1] (stimulation, at 2 µM), 1.9%. For the same compound, the insulin secretion stimulation in assay [2] was -0.6% (inactive). In addition, the viability decrease in assay [3] is 39.9% (active). Further, the tube area decrease in assay [4] was 8.5% (inactive). Moreover, in assay [5], the GLP1 secretion stimulation was 1.1% (inactive). The inhibition of viability in assay [6] is 72.5% (active). Further, the viability decrease (inhibition) in assay [7] is 64.9% (active); in assay [8] it was 29.3% (inactive).
As to `O=C(Nc1ccc(Br)cc1)c1cc(Br)c(Br)s1`, the nuclear beta-catenin stimulation is 24.1% (inactive) in assay [1] (at 10 µM) and -0.1% in assay [1] (stimulation, at 2 µM). In assay [2], the insulin secretion stimulation is 3.5% (inactive). In assay [3], the viability decrease is 99.8% (active). Also, the tube area decrease in assay [4] was 108% (active). Further, the GLP1 secretion stimulation in assay [5] was -2% (inactive). The inhibition of viability in assay [6] was 99.7% (active). Also, the viability decrease (inhibition) in assay [7] and in assay [8] was 102% (active) each time.
With `N/C(=N\N=C\c1ccc(Cl)cc1)N/N=C/c1ccc(Cl)cc1`, the nuclear beta-catenin stimulation in assay [1] (at 10 µM) is 0.5% (inactive); in assay [1] (stimulation, at 2 µM), 0.1%. For the same compound, the insulin secretion stimulation in assay [2] is -0.1% (inactive). Also, the viability decrease in assay [3] was 99.6% (active). Also, in assay [4], the tube area decrease is 108% (active). Also, the GLP1 secretion stimulation in assay [5] is -3.3% (inactive). Moreover, the inhibition of viability in assay [6] is 99.3% (active). For the same compound, the viability decrease (inhibition) was 103% (active) in assay [7] and 102% (active) in assay [8].
Regarding `COc1ccc2nc(SCc3ncc(C)c(OC)c3C)[nH]c2c1`, the nuclear beta-catenin stimulation in assay [1] (at 10 µM) is 1.9% (inactive); in assay [1] (stimulation, at 2 µM), 0.8%. Further, the insulin secretion stimulation in assay [2] is 3.1% (inactive). Besides, the viability decrease in assay [3] is 1% (inactive). Moreover, the tube area decrease in assay [4] was 24.8% (inactive). In addition, the GLP1 secretion stimulation in assay [5] was 1.6% (inactive). Further, the inhibition of viability in assay [6] is 26.8% (inactive). Moreover, the values for the viability decrease (inhibition) in assay [7] and in assay [8] were -12.2% (inactive) and -6.1% (inactive), respectively.
As to `O=C(O)c1[nH]n(-c2ccc(S(=O)(=O)O)cc2)c(=O)c1N=Nc1ccc(S(=O)(=O)O)cc1`, the nuclear beta-catenin stimulation in assay [1] (at 10 µM) was 1.7% (inactive); in assay [1] (stimulation, at 2 µM), -1.1%. Also, in assay [2], the insulin secretion stimulation is 2.7% (inactive). In addition, the viability decrease in assay [3] was -3.9% (inactive). For the same compound, in assay [4], the tube area decrease was -8.4% (inactive). Also, in assay [5], the GLP1 secretion stimulation is -3% (inactive). The inhibition of viability in assay [6] was 4.2% (inactive). The viability decrease (inhibition) is -14% (inactive) in assay [7] and 6.5% (inactive) in assay [8].
